Measurements as given in PubChem BioAssay (Tox21).
Unmarked numbers belong to inactive results. Inconclusive results are not listed. Entries that show only a call come without a potency. Active and inactive are the calls of the source. Unless noted, the call rests on the fitted dose curve.

What was measured:
[1] = Nuclear factor erythroid 2-related factor 2/antioxidant responsive element (Nrf2/ARE) small molecule agonists: qHTS cell viability counter screen in human keratinocytes (AID 1919968; active means well fitted curve in the direction sought with a large enough effect in the repeat runs; an effect the other way counts as inactive or inconclusive; further: nearly all actives have a fitted effect of over 55% in size)
Summary of the method: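 KeratinoSens HaCaT cells, 1,500/well, preincubated 5 h, then exposed to compounds in DMSO for 23 h at 37 C/5% CO2. Viability read as CellTiter-Fluor fluorescence after 1 h, in the same wells as the ARE-luciferase read.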

[2] = Nuclear factor erythroid 2-related factor 2/antioxidant responsive element (Nrf2/ARE) small molecule agonists: luciferase reporter gene qHTS assay in human keratinocytes (AID 1919969); further: nearly all actives have a fitted effect of over 35% in size; further: potency means the concentration at half of the fitted maximal effect
[3] = molecular target: Gonadotropin-releasing hormone receptor (Homo sapiens) (UniProt P30968); test: Human gonadotropin-releasing hormone receptor (GnRHR) small molecule agonists, calcium flux assay in GnRHR-HEK293 cells (AID 1920063); further: nearly all actives have a fitted effect of over 35% in size
Summary of the method: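 HEK293 cells stably expressing human GnRHR were dye-loaded for 1 h at 37 C. Compound was added in agonist mode and fluorescence (Ex/Em 480/540) recorded kinetically for 3 min. Fifteen concentrations, triplicates.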

[4] = molecular target: KiSS-1 receptor (Homo sapiens) (UniProt Q969F8); test: Human kisspeptin (KISS1R) small molecule agonists, calcium flux assay in KISS1R-HEK293 cells (AID 1920064; active means well fitted curve in the direction sought with a large enough effect in the repeat runs; an effect the other way counts as inactive or inconclusive)
Summary of the method: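 HEK293 cells stably expressing human KISS1R were loaded with calcium dye for 1 h at 37 C, then given compound; fluorescence (Ex/Em 480/540) was read kinetically for 3 min. Fifteen concentrations, triplicate.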

[5] = G protein-coupled receptor (GPCR) small molecule agonists, calcium flux assay: HEK293 wild type cell line counter screen (AID 1920065)
Summary of the method: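 Wild-type HEK293 cells plated 18 h, loaded with calcium dye 1 h at 37 C, then compounds added in agonist mode (ATP as positive control). Kinetic fluorescence Ex/Em 480/540 recorded 3 min at 1 sec intervals; 15 concentrations, triplicate.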

[6] = p53 small molecule agonists, cell-based qHTS assay with human liver microsomes (AID 1963577);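 further: p53 response element beta-lactamase reporter cells with liver microsomes plus NADPH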
Summary of the method: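 16 h, 37 C exposure of p53RE-bla cells to compounds with human liver microsomes and NADPH (0.5 mg/mL final each); detection via LiveBLAzer mixture, 2 h dark at room temperature.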

[7] = p53 small molecule agonists, cell-based qHTS assay with rat liver microsomes (AID 1963578)
Summary of the method: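 With rat liver microsomes and NADPH present (0.5 mg/mL final each), p53RE-bla cells are treated with compound for 16 h at 37 C. LiveBLAzer detection mixture is then applied for 2 h at room temperature in the dark.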

[8] = p53 small molecule agonists, cell-based qHTS assay with human liver microsomes: qHTS cell viability counter screen (AID 1963579); further: nearly all actives have a fitted effect of over 45% in size
Summary of the method: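 In this multiplexed counter screen, the reporter plates were subsequently treated with CellTiter-Glo so that cell viability, reflected by luminescence, could be recorded for p53RE-bla cells dosed 16 h with compounds under microsomal activation (HLM and NADPH).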

[9] = p53 small molecule agonists, cell-based qHTS assay with rat liver microsomes: qHTS cell viability counter screen (AID 1963580); further: nearly all actives have a fitted effect of over 45% in size
Summary of the method: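 p53RE-bla HCT-116 cells were exposed 16 h at 37 C to compounds with rat liver microsomes (0.5 mg/mL) and NADPH (0.5 mg/mL). Viability was measured in the same wells as ATP content by CellTiter-Glo luminescence.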

[10] = p53 small molecule agonists, cell-based qHTS assay: qHTS cell viability counter screen (AID 1963581); further: nearly all actives have a fitted effect of over 45% in size
Summary of the method: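 p53RE-bla HCT-116 cells, compounds added 5 h after plating and incubated 16 h at 37 C. Cytotoxicity measured in the same wells as intracellular ATP by CellTiter-Glo luminescence after 30 min at room temperature.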

[11] = p53 small molecule agonists, cell-based qHTS assay (AID 1963582; active means well fitted activation curve with a large enough effect in the signal ratio in the repeat runs, not every such curve was filed as active; the % refers to the signal ratio)
Summary of the method: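 p53RE-bla reporter cells, compounds added in DMSO after 5 h plating, incubated 16 h at 37 C. Beta-lactamase read via 2 h room-temperature LiveBLAzer B/G FRET substrate, fluorescence intensity.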

[12] = molecular target: 5-hydroxytryptamine receptor 2A (Homo sapiens) (UniProt P28223); test: 5-hydroxytryptamine receptor 2A (HTR2A) small molecule agonists, cell-based qHTS assay (AID 1963587); further: nearly all actives have a fitted effect of over 30% in size
Summary of the method: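 CHO cells stably expressing human HTR2A, plated 18 h, loaded with calcium dye 1 h at 37 C. Agonist mode: compounds added and intracellular calcium fluorescence recorded kinetically for 2 min at 1 sec intervals.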

[13] = cAMP Responsive Elements (CRE) small molecule agonists, cell-based qHTS assay (AID 1963590)
Summary of the method: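 CRE-bla HEK 293T cells, 2,000/well in DMEM with 10% dialyzed FBS and 25 mM HEPES, pre-incubated 18 h at 37 C, then exposed to compound 3 h at 37 C. Beta-lactamase reporter read with LiveBLAzer B/G FRET substrate after 2 h at room temperature.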

[14] = molecular target: Beta-2 adrenergic receptor (Homo sapiens) (UniProt P07550); test: Adrenergic beta2 receptor (ADRB2) small molecule antagonists, cell-based qHTS assay (AID 1963592); further: series mostly up to about 92 µM; nearly all actives have a fitted effect of over 50% in size
Summary of the method: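 Cells (CHO, stable ADRB2 overexpression) incubated 18-20hr at 37C; compounds added from DMSO; agonist mix (1nM isoproterenol, 100uM IBMX, 25uM Ro-20-1724) added; 0.5hr RT; d2-cAMP and anti-cAMP-cryptate added; 1hr RT; 665/615 nm read.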

[15] = molecular target: Beta-2 adrenergic receptor (Homo sapiens) (UniProt P07550); test: Adrenergic beta2 receptor (ADRB2) small molecule agonists, cell-based qHTS assay (AID 1963593);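 further: CHO cells stably overexpressing human ADRB2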
Summary of the method: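 CHO cells stably over-expressing ADRB2 were plated overnight at 37C, then dosed with compounds plus a stimulation mix containing 100uM IBMX and 25uM Ro-20-1724 for 0.5hr at room temperature. cAMP was measured by HTRF competition, 1hr.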

[16] = molecular target: D(2) dopamine receptor (Homo sapiens) (UniProt P14416); test: Dopamine D2 receptor (DRD2) small molecule agonists, cell-based qHTS assay (AID 1963594); further: nearly all actives have a fitted effect of over 35% in size
Summary of the method: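 HEK293 cells stably expressing human DRD2, pre-treated with PDE inhibitor Ro20-1724 (0.1 mM final) and compound 10 min at room temperature, then stimulated with NKH477 (200nM […]) for 30 min. cAMP read by HTRF (665/620 nm).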

[17] = molecular target: D(2) dopamine receptor (Homo sapiens) (UniProt P14416); test: Dopamine D2 receptor (DRD2) small molecule antagonists, cell-based qHTS assay (AID 1963595; active means well fitted inhibition curve with a large enough effect in the signal ratio in the repeat runs, with a control signal flat; the % refers to the signal ratio)
Summary of the method: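 DRD2-HEK293; 0.1 mM Ro20-1724; cpd 10 min RT; NKH477 200 nM + quinpirole 12 nM, 30 min RT; HTRF cAMP (cAMP-d2/anti-cAMP cryptate), 665/620 nm ratio after 1 h.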

[18] = molecular target: Muscarinic acetylcholine receptor M1 (Homo sapiens) (UniProt P11229); test: Cholinergic receptor muscarinic 1 (CHRM1) small molecule antagonists, cell-based qHTS assay (AID 1963588); further: nearly all actives have a fitted effect of over 40% in size
Summary of the method: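 CHRM1-CHO calcium-flux assay, antagonist mode. Cells were seeded 18 h, dye-loaded 1 h at 37 C and given compound for 5 min at RT, then acetylcholine was added at 50nM. FDSS fluorescence was read 3 min; 15 concentrations, three runs.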

[19] = molecular target: Muscarinic acetylcholine receptor M1 (Homo sapiens) (UniProt P11229); test: Cholinergic receptor muscarinic 1 (CHRM1) small molecule agonists, cell-based qHTS assay (AID 1963589); further: nearly all actives have a fitted effect of over 35% in size
Summary of the method: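 CHO cells stably expressing human CHRM1 were loaded with calcium dye for 1 h at 37 C, then compound was added in agonist mode. Intracellular calcium fluorescence was followed kinetically at 1 s intervals. Fifteen concentrations were tested in three independent runs.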

[20] = cAMP Responsive Elements (CRE) small molecule antagonists, cell-based qHTS assay (AID 1963591; active means well fitted inhibition curve with a large enough effect in the signal ratio in the repeat runs, not every such curve was filed as active; the % refers to the signal ratio)
Summary of the method: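 CRE-bla HEK293T cells plated 18 h, then given compound plus NKH477 at 0.25 uM final for 3 h at 37C. Beta-lactamase reporter read with LiveBLAzer B/G FRET substrate after 2 h at room temperature.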

D(2) dopamine receptor (Homo sapiens), sequence (P14416 whole entry, looked up): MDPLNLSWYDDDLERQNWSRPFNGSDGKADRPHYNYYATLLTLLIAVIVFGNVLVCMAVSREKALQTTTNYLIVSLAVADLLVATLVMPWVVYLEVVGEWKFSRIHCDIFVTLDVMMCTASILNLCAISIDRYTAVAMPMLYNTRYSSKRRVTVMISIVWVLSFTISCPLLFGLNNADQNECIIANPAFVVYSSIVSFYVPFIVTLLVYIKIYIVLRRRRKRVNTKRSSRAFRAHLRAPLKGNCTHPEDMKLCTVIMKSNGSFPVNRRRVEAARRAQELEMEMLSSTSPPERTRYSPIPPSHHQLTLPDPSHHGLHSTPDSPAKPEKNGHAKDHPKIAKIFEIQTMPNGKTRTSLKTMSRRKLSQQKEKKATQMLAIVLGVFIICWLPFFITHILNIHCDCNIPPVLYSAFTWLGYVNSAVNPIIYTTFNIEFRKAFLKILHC
Muscarinic acetylcholine receptor M1 (Homo sapiens), sequence (P11229 whole entry, looked up): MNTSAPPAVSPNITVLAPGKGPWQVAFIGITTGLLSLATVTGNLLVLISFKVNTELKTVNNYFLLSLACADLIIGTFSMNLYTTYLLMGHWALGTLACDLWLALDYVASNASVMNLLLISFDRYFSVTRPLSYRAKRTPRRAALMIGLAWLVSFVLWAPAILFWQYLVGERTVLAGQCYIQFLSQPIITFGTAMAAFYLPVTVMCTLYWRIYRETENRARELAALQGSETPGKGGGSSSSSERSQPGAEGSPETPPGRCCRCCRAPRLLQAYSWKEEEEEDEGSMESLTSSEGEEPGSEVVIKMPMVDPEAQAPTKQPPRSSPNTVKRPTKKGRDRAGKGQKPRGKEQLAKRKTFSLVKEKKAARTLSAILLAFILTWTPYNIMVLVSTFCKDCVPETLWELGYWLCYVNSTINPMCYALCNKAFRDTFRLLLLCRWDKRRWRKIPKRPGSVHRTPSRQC
Gonadotropin-releasing hormone receptor (Homo sapiens), sequence (P30968 whole entry, looked up): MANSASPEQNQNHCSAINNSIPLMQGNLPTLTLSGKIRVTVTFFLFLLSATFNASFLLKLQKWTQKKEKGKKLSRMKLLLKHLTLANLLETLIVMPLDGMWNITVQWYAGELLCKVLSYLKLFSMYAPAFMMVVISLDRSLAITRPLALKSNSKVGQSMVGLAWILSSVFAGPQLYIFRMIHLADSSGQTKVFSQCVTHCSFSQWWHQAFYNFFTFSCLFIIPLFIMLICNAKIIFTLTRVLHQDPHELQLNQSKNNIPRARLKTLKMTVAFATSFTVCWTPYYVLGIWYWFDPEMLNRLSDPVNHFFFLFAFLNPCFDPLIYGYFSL
Beta-2 adrenergic receptor (Homo sapiens), sequence (P07550 whole entry, looked up): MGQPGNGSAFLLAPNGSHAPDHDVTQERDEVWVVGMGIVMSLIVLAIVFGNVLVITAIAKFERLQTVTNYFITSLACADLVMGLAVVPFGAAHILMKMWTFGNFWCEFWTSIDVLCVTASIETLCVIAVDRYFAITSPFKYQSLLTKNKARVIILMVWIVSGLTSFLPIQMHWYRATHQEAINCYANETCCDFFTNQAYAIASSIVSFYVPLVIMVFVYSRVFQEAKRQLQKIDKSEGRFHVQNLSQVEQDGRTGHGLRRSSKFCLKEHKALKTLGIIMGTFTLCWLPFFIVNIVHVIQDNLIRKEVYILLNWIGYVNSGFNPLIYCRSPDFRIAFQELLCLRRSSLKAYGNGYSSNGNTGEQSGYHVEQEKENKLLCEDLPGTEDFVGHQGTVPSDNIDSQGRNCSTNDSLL
5-hydroxytryptamine receptor 2A (Homo sapiens), sequence (P28223 whole entry, looked up): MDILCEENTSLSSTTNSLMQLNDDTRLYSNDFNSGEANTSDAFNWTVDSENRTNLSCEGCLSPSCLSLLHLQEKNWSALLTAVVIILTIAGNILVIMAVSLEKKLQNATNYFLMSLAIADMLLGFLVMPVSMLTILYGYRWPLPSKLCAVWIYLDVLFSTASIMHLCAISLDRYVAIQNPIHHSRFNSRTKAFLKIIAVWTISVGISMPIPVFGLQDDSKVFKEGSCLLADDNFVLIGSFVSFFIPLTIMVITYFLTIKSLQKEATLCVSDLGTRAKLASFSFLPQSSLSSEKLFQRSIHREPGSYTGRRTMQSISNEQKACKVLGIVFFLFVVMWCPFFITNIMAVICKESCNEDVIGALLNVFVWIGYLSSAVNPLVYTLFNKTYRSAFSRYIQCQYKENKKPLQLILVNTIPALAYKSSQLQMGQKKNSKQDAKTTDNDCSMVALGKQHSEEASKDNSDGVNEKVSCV
KiSS-1 receptor (Homo sapiens), sequence (Q969F8 whole entry, looked up): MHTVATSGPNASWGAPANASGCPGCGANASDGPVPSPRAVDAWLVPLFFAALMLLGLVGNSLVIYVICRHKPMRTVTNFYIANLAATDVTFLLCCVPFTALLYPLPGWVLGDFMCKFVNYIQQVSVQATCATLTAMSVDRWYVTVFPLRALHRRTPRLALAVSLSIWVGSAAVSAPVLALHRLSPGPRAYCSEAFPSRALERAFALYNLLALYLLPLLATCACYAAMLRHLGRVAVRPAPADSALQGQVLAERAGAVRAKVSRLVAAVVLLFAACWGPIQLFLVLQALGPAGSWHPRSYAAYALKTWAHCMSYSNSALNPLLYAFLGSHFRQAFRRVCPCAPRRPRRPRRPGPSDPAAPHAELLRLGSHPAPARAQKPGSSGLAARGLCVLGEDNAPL

Structure (SMILES) | Potency [1] | Potency [2] | Potency [3] | outcome [4] | outcome [5] | Potency [6] | Potency [7] | Potency [8] | Potency [9] | Potency [10] | Potency [11] | Potency [12] | Potency [13] | Potency [14] | Potency [15] | Potency [16] | Potency [17] | Potency [18] | Potency [19] | Potency [20]
Cc1c(C)n(CCN(C)C)c2ccc(C(=O)OCCN(C)C)cc12 | inactive | 29.8 µM (active) | inactive | inactive | inactive | inactive | inactive | inactive | inactive | inactive | inactive | inactive | inactive | inactive | inactive | inactive | inactive | – | – | –
Cc1cc(C)c(C=O)c(C)c1 | inactive | inactive | inactive | inactive | inactive | inactive | inactive | inactive | inactive | inactive | inactive | – | inactive | inactive | – | inactive | inactive | inactive | inactive | inactive
O=Cc1c(Cl)cccc1Cl | inactive | inactive | inactive | inactive | inactive | inactive | inactive | inactive | inactive | inactive | inactive | – | inactive | inactive | – | inactive | inactive | inactive | inactive | inactive
O=C1N(c2ccccc2)c2ccccc2C1(Cc1ccncc1)Cc1ccncc1 | inactive | inactive | inactive | inactive | inactive | inactive | inactive | inactive | inactive | inactive | inactive | inactive | inactive | inactive | – | inactive | – | – | – | –
O=C1CCCCCCCCCCC(=O)OCCO1 | inactive | inactive | inactive | inactive | inactive | inactive | inactive | inactive | inactive | inactive | inactive | – | – | inactive | – | inactive | inactive | inactive | inactive | –
c1ccc(CC2=NCCN2)cc1 | inactive | inactive | inactive | inactive | inactive | inactive | inactive | inactive | inactive | inactive | inactive | – | inactive | inactive | inactive | inactive | inactive | inactive | inactive | inactive
CC(C)(C)C(=O)C(=O)O | inactive | inactive | inactive | inactive | inactive | inactive | inactive | inactive | inactive | inactive | inactive | inactive | inactive | – | – | inactive | inactive | – | – | inactive
COc1ccc2[nH]c(S(=O)Cc3ncc(C)c(OC)c3C)nc2n1 (stereo unspecified) | inactive | 21.1 µM (active) | inactive | inactive | inactive | inactive | inactive | inactive | inactive | inactive | inactive | – | – | inactive | inactive | inactive | inactive | – | inactive | inactive
